HCMV antiviral = inhibitors of human cytomegalovirus; HFF cells, HCMV-luciferase reporter, 72 h; hits give low values; activity change, negative = inhibition, % at 57.5 µM; 410,000 compounds, 4.5% hits; AID 1259415; in the data active means activity change below about -60%; inconclusive means no clear call, values can overlap the other calls; inactive means above about -39%
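Two compound doses tested in HFFs infected with HCMV-luciferase, MOI 1 PFU/cell, 72 h at 37C. Lysate luminescence read with OneGlo; data normalized against buffer-only and 10uM Salinomycin inhibitor controls.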
Pf growth 48h = inhibits P. falciparum growth in the first generation, 48 h; 310,000 compounds, 5.9% hits; Potency, µM (doses to about 28.7 µM), actives largely listed as inhibitors; P. falciparum luciferase growth in erythrocytes, 48 h
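Parasite viability was followed by luminescence of a genomically integrated firefly luciferase. Cultures held 0.1% parasitemia at 2% hematocrit (final), incubated under 5% CO2 at 37 C.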
Pf growth 96h = P. falciparum growth inhibition at 96 hours | Potency, µM (titrated, usually from 28.7 µM), usual class: inhibitors | 320,000 compounds, 6.9% hits | P. falciparum luciferase reporter growth, 96 h
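Two-generation exposure (96 h) targets delayed-death phenotype. Reporter parasites carrying integrated firefly luciferase, in red cells at 2% hematocrit and 0.05% parasitemia final, kept at 37 C, 5% CO2; luminescence loss indicates inhibition.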
Cycloheximide cs = counter-screen hit for Shiga toxin inhibitors, cycloheximide. cell reporter, cycloheximide protein synthesis inhibition counterscreen. max response, %. 300,000 compounds, 12% hits. AID 2314; in the data active means max response mostly above about 13%, no sharp cut-off; inactive means mostly below about 14%; further: read at 38.3 µM for the half of the compounds with a filed dose
HCV inhibitor = inhibitors of hepatitis C virus infection | 340,000 compounds, 3.4% hits | Huh7.5.1 HCVcc-Cre infection, luciferase reporter, 44 h | Potency, µM (doses to about 41.8 µM), usual class: inhibitors
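A cell-based infection assay in which seeded cells (1,000 per well) receive test compound after 4 h, are inoculated with HCVcc-Cre at approximately 0.5 moi, and are incubated 44 h before luminescence detection.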
Shiga inhibitor = blocks Shiga toxin action in Vero cells; AID 2315; 290,000 compounds, 9.2% hits; Vero cells, Shiga toxin protein synthesis inhibition reporter; inhibition, % at 38.7 µM; in the data active means inhibition mostly above about 28%, no sharp cut-off; inactive means mostly below about 43%
Hits are given with their value; [ ] = another dose, or the depositor's remark. An excerpt weighted towards active compounds, which were near 21% of everything screened. Unless noted, the call rests on the fitted dose curve; in most records, active means well fitted inhibition curve with a large enough effect; inconclusive means small, poorly fitted or top-dose-only effect, or another doubt; inactive means no such curve, though single readings can be large or run the other way.

`CCCn1c(C)cc(C(=O)COc2ncnc3sccc23)c1C` gave HCMV antiviral inactive, Pf growth 48h inactive, Pf growth 96h inactive[5.75 µM], Cycloheximide cs 44, HCV inhibitor inactive and Shiga inhibitor 105.
For Cc1ccc(S(=O)(=O)C2(C(=O)Nc3ccc(Cl)c(C(F)(F)F)c3)CC2)cc1 the results were HCMV antiviral inactive.
Screening O=[N+]([O-])c1ccc(Oc2ccc(F)cc2)c2ccncc12 returned HCMV antiviral -68, Pf growth 48h 9.3µM, Cycloheximide cs inactive, HCV inhibitor inconclusive and Shiga inhibitor inactive.
Screening Cc1ccccc1C(=O)NC(=S)NCCC1=CCCCC1 returned HCMV antiviral inactive, Pf growth 48h inconclusive, Pf growth 96h inactive, Cycloheximide cs inactive, HCV inhibitor inactive and Shiga inhibitor inactive.
Screening O=C(NC(=S)Nc1cccnc1)c1cccs1 returned HCMV antiviral inactive, Pf growth 48h inactive, Pf growth 96h inconclusive, Cycloheximide cs 20, HCV inhibitor inactive and Shiga inhibitor 42.
Screening O=C1NN(c2ccccc2)C(=O)/C1=C/c1cccs1 returned HCMV antiviral inactive, Pf growth 48h inactive, Pf growth 96h inactive, Cycloheximide cs inactive, HCV inhibitor inactive and Shiga inhibitor inactive.
For CSCC(C)N1CCC(n2nccc2NC(=O)CCCc2ccccc2)CC1 (centres undefined) the results were HCMV antiviral active, Pf growth 48h inactive, Pf growth 96h inconclusive, Cycloheximide cs inactive, HCV inhibitor inactive and Shiga inhibitor inactive.
Screening CCN(CC)S(=O)(=O)c1ccc2c(c1)c(=O)c(C(=O)N1CCN(c3ccccn3)CC1)cn2C returned HCMV antiviral inconclusive, Pf growth 48h inactive, Pf growth 96h 0.522µM, Cycloheximide cs inactive, HCV inhibitor inactive and Shiga inhibitor inactive.
`Cc1cc(-n2c(C)cc(C(=O)COc3ccccc3[N+](=O)[O-])c2C)no1` gave HCMV antiviral inactive, Pf growth 48h inconclusive, Pf growth 96h inconclusive, Cycloheximide cs inactive, HCV inhibitor inactive and Shiga inhibitor inactive.
CCO[C@H]1OC(C(=O)Nc2ccccc2)=C[C@@H](c2cn(C(C)=O)c3ccccc23)[C@@H]1CCCO was read as HCMV antiviral inactive, Pf growth 48h inconclusive, Pf growth 96h inconclusive, Cycloheximide cs inactive, HCV inhibitor inactive and Shiga inhibitor inactive.
For CNC(=O)c1ccsc1NC(=O)c1ccc(S(=O)(=O)N2CCCc3ccccc32)cc1 the results were HCMV antiviral -62.2, Pf growth 48h 11.7µM, Pf growth 96h 9.28µM, Cycloheximide cs inactive, HCV inhibitor 10µM and Shiga inhibitor inactive.
Screening O=C(CCl)Nc1sccc1C(=O)c1ccccc1 returned HCMV antiviral inactive and HCV inhibitor inactive.
For CC(=O)Nc1ccc2c(c1)CCc1ccccc1-2 the results were HCMV antiviral inactive, Pf growth 96h inactive, Cycloheximide cs 46, HCV inhibitor inactive and Shiga inhibitor 97.
Screening COc1cc(C(=O)Nc2ccc3c(c2)C(=O)c2ccccc2C3=O)cc(OC)c1OC returned HCMV antiviral inactive, Pf growth 48h inactive, Pf growth 96h inactive, Cycloheximide cs inactive, HCV inhibitor inactive and Shiga inhibitor inactive.
`COc1cc(/C=C/C(=O)CC(=O)/C=C/c2ccc(O)c(OC)c2)ccc1O` gave HCMV antiviral inactive, Pf growth 48h inconclusive, Pf growth 96h inconclusive, Cycloheximide cs inactive, HCV inhibitor inconclusive and Shiga inhibitor inactive.
Screening COc1ccccc1CNc1nc(NCc2ccccc2OC)c2sccc2n1 returned HCMV antiviral -90.6.
COc1ccc(OC)c(NC(=O)c2cc(-c3cc(C)cc(C)c3O)n[nH]2)c1 was read as HCMV antiviral -68, Pf growth 96h 9.3µM, Cycloheximide cs inactive, HCV inhibitor 4µM and Shiga inhibitor inactive.
COc1cc(OC)cc(-c2cc3c(Nc4cccc(S(C)(=O)=O)c4)nccc3n2C)c1 was read as HCMV antiviral inactive.
Screening Cc1csc(N(C(=O)c2cccc(S(=O)(=O)N(C)C)c2)c2ccccc2)n1 returned HCMV antiviral inactive, Pf growth 48h inactive, Pf growth 96h 8.3µM, Cycloheximide cs inactive, HCV inhibitor inactive and Shiga inhibitor inactive.
For CCc1ccc(-n2c(=O)c3c4c(sc3n(Cc3ccc(F)cc3)c2=O)CCCC4)cc1 the results were HCMV antiviral inactive.
`Cc1cc(C)c(-c2c(O)c3c(n(C)c2=O)CC(C)(C)CC3=O)c(C)c1` gave HCMV antiviral inactive, Pf growth 48h inconclusive, Pf growth 96h 5.9µM, Cycloheximide cs inactive, HCV inhibitor inactive and Shiga inhibitor inactive.
O=C(OCc1nc2ccccc2s1)c1ccccc1O was read as HCMV antiviral inactive, Pf growth 48h inactive, Pf growth 96h inactive, Cycloheximide cs 67, HCV inhibitor inconclusive and Shiga inhibitor 58.
`Cc1cc(/C=C2\SC(=S)NC2=O)c(C)n1-c1ccc(O)cc1` gave HCMV antiviral inactive, Pf growth 48h 9.3µM, Pf growth 96h inactive, Cycloheximide cs 38, HCV inhibitor inactive and Shiga inhibitor 52.
CC(=O)C(=O)O was read as Cycloheximide cs inactive and Shiga inhibitor inactive.
`O=C(CNC(=O)c1ccc(S(=O)(=O)N2CCCC2)cc1)N/N=C/c1c(Cl)cccc1Cl` gave HCMV antiviral -72, Pf growth 48h inactive, Pf growth 96h inactive, Cycloheximide cs inactive, HCV inhibitor inconclusive and Shiga inhibitor inactive.
For O=c1[nH]cc(O)c(=O)[nH]1 the results were HCMV antiviral inactive, Pf growth 48h inactive, Pf growth 96h inactive, Cycloheximide cs inactive, HCV inhibitor inactive and Shiga inhibitor inactive.
For Cc1ccccc1-c1nc(S(=O)(=O)c2ccc(Br)cc2)c(NCc2cccnc2)o1 the results were HCMV antiviral inactive, Pf growth 48h 13µM, Cycloheximide cs inactive, HCV inhibitor 11µM and Shiga inhibitor inactive.
Cc1cnn(-c2nc(-c3ccccc3)cc(-c3ccccc3)n2)c1 was read as HCMV antiviral inconclusive, Pf growth 48h inconclusive, Pf growth 96h inactive, Cycloheximide cs inactive, HCV inhibitor 7.9µM and Shiga inhibitor inactive.
CC1CCCC(C)N1C(=O)COc1ccc(-c2nnco2)cc1 (centres undefined) was read as HCMV antiviral inactive, Pf growth 48h inactive, Pf growth 96h inactive, Cycloheximide cs inactive, HCV inhibitor inactive and Shiga inhibitor inactive.
O=C(NC(=S)Nc1ccc(Cl)cn1)c1cccs1 was read as HCMV antiviral inactive, Pf growth 48h inactive, Pf growth 96h inconclusive, Cycloheximide cs 63, HCV inhibitor inactive and Shiga inhibitor 99.
O=[N+]([O-])c1cccc(S(=O)(=O)Nc2ccc(Cc3ccncc3)cc2)c1 was read as HCMV antiviral inactive, Pf growth 48h inconclusive, Pf growth 96h inconclusive, Cycloheximide cs inactive, HCV inhibitor inconclusive and Shiga inhibitor inactive.
`Cc1ccc(OCc2nc3c4c(ncn3n2)-c2ccccc2CC42CCCC2)cc1` gave HCMV antiviral inactive, Pf growth 48h inconclusive, Pf growth 96h 14.7µM, Cycloheximide cs inactive, HCV inhibitor inactive and Shiga inhibitor inactive.
Screening Cc1ccc(Cc2c(-c3ccc(C#N)cc3)nc3c(C)cc(Br)cn23)cc1 returned HCMV antiviral inactive.
